Results published in PubChem BioAssay AID1233 (SRMLSC, 2008).
Results with a measured potency or affinity are listed apart. The source made the active and inactive calls.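 How the source made its calls: active means a dose-response curve fit returns a half-maximal inhibitory concentration, extrapolated values included; inactive means the fit returns no such concentration.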

Each compound was assayed against HMG-CoA reductase [Enterococcus faecalis] (UniProt Q9FD70) (assay: class II HMG-CoA reductase inhibition potency – biochemical, Enterococcus faecalis, confirmation (AID 1233)). Settings: purified E. faecalis HMGR, NADPH absorbance 340 nm kinetics; series mostly up to 100 µM.

outcome, inactive:
CCOc1ccccc1C(=O)NC1CCN(Cc2nnnn2C2CCCC2)CC1
Cc1nc(NC(=O)COC(=O)CCS(=O)(=O)c2ccccc2Cl)c(Cl)cc1Cl
Cc1ccc(S(=O)(=O)N2CCCC2C(=O)Nc2nc3ccccc3s2)cc1 (stereo not drawn)
CCN(CC)CCNC(=O)C(=O)NCC1OCCN1C(=O)c1ccc2c(c1)OCO2 (stereo not drawn)
COc1ccc(-c2cc(C(=O)Nc3c(C)nn(Cc4ccc(Cl)cc4)c3C)no2)cc1
COC(=O)c1ccccc1NC(=O)NCc1ccco1
CCc1ccc(NC(=O)CSCc2ccc(C(=O)O)cc2)cc1
N#Cc1c2c(c(-c3ccccc3Cl)[nH]c1=S)CCCC2
O=C(Nc1cccc(Br)c1)c1ccc2nc(N3C(=O)CCC3=O)sc2c1
O=C(Nc1ccc(S(=O)(=O)Nc2ccccc2)cc1)C1COc2ccccc2O1 (stereo not drawn)
N#CC(C#N)=Cc1cc2ccccc2nc1N1CCOCC1
CCOc1ccc(C2C(C#N)=C(N)Oc3cc(C)oc(=O)c32)cc1 (stereo not drawn)
COc1ccc2cc(C3NC(=O)c4ccccc4N3)c(Cl)nc2c1 (stereo not drawn)
COc1ccc(N=CC2=C(O)c3ccccc3C2=O)c(OC)c1
O=C(c1ccco1)N1CCCN(Cc2cn[nH]c2-c2ccc(-c3ccccc3)cc2)CC1
O=C(COC(=O)C1CCC(=O)N1)Nc1ccc(Br)cc1 (stereo not drawn)
CCCCc1c(O)nc(SCC(=O)c2ccccc2)[nH]c1=O
CC1CCCC(NC(=O)CN(C)S(=O)(=O)c2cnc[nH]2)C1C (stereo not drawn)
COc1ccc(S(=O)(=O)N2CC=C(C(=O)Nc3ccc(NC(C)=O)cc3)CC2)cc1
NC1=NC(=O)S/C1=C\c1ccc(F)cc1
O=[N+]([O-])c1ccc(Cl)c(-c2ccc(/C=N/c3c(-c4ccco4)nc4ccccn34)o2)c1
CCCNCc1cc(OC)c(OCc2ccccc2)cc1Br
CC1=CC(C)C(C(=O)O)C(C(=O)O)C1 (stereo not drawn)
CCOC(=O)Cc1csc(SCC(=O)c2c(N)n(CC(C)C)c(=O)n(C)c2=O)n1
COc1cccc(CNC(=O)CCS(=O)(=O)c2cccs2)c1
Cc1ccsc1C=C1C(=O)c2ccccc2C1=O
COCCn1c(=N)c(C(=O)NCc2ccco2)cc2c(=O)n3cc(C)ccc3nc21
O=C(Nc1ccccc1)N1C2CCC1CC(O)(c1cccnc1)C2 (stereo not drawn)
O=C(Nc1ccccn1)c1cccc(S(=O)(=O)N2CCOCC2)c1
O=C(CN1CCN(c2ncc(C(F)(F)F)cc2Cl)CC1)NC(=O)NCc1ccccc1
Cc1cc(C)nc(NC(=O)CCCC(=O)O)c1
CC(NCCC(c1ccccc1)c1ccccc1)c1ccccc1 (stereo not drawn)
Cc1ccccc1-n1nc(C)c2cc(C(=O)N3CCN(S(=O)(=O)c4ccc(F)cc4)CC3)sc21
CCNC(=O)CSc1nc2cc([N+](=O)[O-])ccc2n1-c1cccc(C(F)(F)F)c1
COc1ccccc1Sc1ccccc1/C=N/NC(N)=O
Cc1ccccc1NC(=O)Cn1c(CCC(=O)O)ccc1-c1cccs1
Cc1nn(Cc2ccc(Cl)cc2)c(Cl)c1/C=N/NC(=O)CNc1ccccc1F
Cc1cccc(C(=O)N2CCC(=O)N(C(COCc3ccccc3)Cc3ccccc3)CC2)c1 (stereo not drawn)
